# Bioassay records as filed in PubChem BioAssay.
# VP16 counter: counter-screen for ROR gamma inhibitors: Gal4-VP16 reporter; Drosophila S2 Gal4-VP16 UAS-luciferase, luminescence, 20 h; Potency, µM (series often up to 53.6 µM), for inactives: top-dose activity, negative = inhibition, hits mostly inhibitors; 3.5% of 310,000 active; AID 2546;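 also: Gal4-VP16 expression switched on by copper sulfate through the metallothionein promoter; potency is read from the fitted curve at half-maximal effect; nearly all actives have a fitted effect of over 50% in size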
# ELG1 repair inh: ELG1-dependent DNA repair inhibition; HEK293T ELG1-luciferase reporter, luminescence, 16 h; DNA damage induced by 5-fluorouridine; Potency, µM (top dose mostly 46.1 µM), for the others: at the top dose activity change, negative = inhibition, actives largely listed as inhibitors; 2.3% of 330,000 active; also: potency is read from the fitted curve at half-maximal effect; nearly all actives have a fitted effect of over 55% in size
#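 DMSO vehicle served as the neutral condition. Each well held 2,000 cells given 5-fluorouridine plus compound; after 16 hr at 37 °C/5% CO2, ONE-Glo was added and luciferase measured 30 min later.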
# RORg inh: blocks mouse ROR gamma transcriptional activity; Drosophila S2 Gal4-RORgamma UAS-luciferase reporter, 20 h; Potency, µM (doses to about 53.6 µM), without a hit: top-dose activity change, negative = inhibition, most hits filed as inhibitors; 5.4% of 310,000 active; AID 2551; also: potency is read from the fitted curve at half-maximal effect; nearly all actives have a fitted effect of over 60% in size
#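 Luciferase reporter read in Schneider cells carrying Gal4-RORγ (mouse) and UAS-Photinus luciferase; cells given compound 1 h before 700 uM copper sulfate induction, then incubated 20 h at ambient temperature.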
# FBPA coupling cs: inhibits coupling enzyme system, counter-screen for aldolase hits. coupling enzyme system counterscreen, AmpLite Red fluorescence. activity change, negative = inhibition, % at 58.2 µM, hits read low. 0.67% of 290,000 active. AID 2472; in the data active = activity change below about -30%
#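 Activity here indicates interference with the coupling reaction, not aldolase inhibition. Compounds at 57.5 uM final met coupling enzymes for 10 min at RT; substrate and AmpLite Red detection followed, with a 525/598 nm fluorescence read after 20 min.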
# TSHR antagonist: antagonists of human thyroid stimulating hormone receptor; AID 504810; TSHR-expressing cells, TSH-stimulated cAMP HTRF, 2 h; active compounds read low; 0.2% of 330,000 active; activity change, negative = inhibition, % at 11.5 µM; P16473;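 active = activity change below a set negative limit, meaning inhibition stronger than a set level, cut at about -70% in these data; inconclusive = activity change between two set negative limits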
# Target sequence (P16473 whole entry, looked up): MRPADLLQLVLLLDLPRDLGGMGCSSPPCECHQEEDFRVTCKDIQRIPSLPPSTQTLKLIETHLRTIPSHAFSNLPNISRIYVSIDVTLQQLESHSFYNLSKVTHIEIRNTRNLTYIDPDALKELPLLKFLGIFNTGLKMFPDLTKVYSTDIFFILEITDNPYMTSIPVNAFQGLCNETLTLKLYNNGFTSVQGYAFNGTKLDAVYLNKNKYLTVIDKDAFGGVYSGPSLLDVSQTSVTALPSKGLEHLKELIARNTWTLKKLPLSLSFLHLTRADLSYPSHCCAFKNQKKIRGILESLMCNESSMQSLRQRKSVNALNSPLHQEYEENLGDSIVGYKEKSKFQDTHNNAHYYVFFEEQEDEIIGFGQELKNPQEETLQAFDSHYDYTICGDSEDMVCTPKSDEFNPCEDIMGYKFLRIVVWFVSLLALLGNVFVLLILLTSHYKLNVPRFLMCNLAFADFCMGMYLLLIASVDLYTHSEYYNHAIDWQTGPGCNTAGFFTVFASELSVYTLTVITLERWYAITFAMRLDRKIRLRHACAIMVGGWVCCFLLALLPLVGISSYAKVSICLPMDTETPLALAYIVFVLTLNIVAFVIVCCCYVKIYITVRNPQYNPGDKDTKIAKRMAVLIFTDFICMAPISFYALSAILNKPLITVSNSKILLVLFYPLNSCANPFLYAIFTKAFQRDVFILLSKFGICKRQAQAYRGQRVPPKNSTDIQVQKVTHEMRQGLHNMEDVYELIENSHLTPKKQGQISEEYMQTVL
#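 Antagonism was scored as loss of TSH-driven cAMP in TSHR cells, stimulated with 4nM TSH (EC80) for 2 hours at 37 deg C and detected by homogeneous HTRF competition immunoassay.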
# * marks the source's active call; other numbers are inactive results; ? = inconclusive; / = no result shown; [ ] = remark or other dose. The list is not random: actives were taken first. Their share in the collection is about 8%. Unless noted, calls follow the shape of the dose curve; as a rule, active = well fitted curve in the direction sought with a large enough effect; inconclusive = small, poorly fitted or top-dose-only effect, or another doubt; inactive = no such curve, though single readings can be large; an effect the other way counts as inactive or inconclusive. % is scaled to controls: 0 for no effect and ±100 for the full control effect.
SMILES,VP16 counter,ELG1 repair inh,RORg inh,FBPA coupling cs,TSHR antagonist
CCn1nc(C)cc1-c1nnc(SCC(=O)Nc2ccccc2)n1CCCOC,5%,-15%,-17%,0,30
C=CCn1c(-c2cccn(Cc3ccccc3)c2=O)n[nH]c1=S,-29%,-4%,11µM*,1,8
FC(F)(F)c1cccc(/C=N/NC(=S)NC2CCCCC2)c1,6.3µM*,1%,0.56µM*,0,-16
CCN1CCN(C(=O)C2CCN(S(=O)(=O)c3ccc(SC)cc3)CC2)CC1,0%,13%,?,1,-6
S=c1nc2c(n[nH]1)c1ccccc1n2CCc1ccccc1,1.4µM*,1%,2.2µM*,-2,-40
CSc1ccccc1NC(=O)CN(C)CC(=O)Nc1ccccc1C(F)(F)F,3%[10 µM],?,8.9µM*,4,-2
Cc1ccsc1/C=N/n1c(COc2ccccc2)n[nH]c1=S,6.3µM*,-3%,6.3µM*,4,-16
CC(C)(C)C(=O)NC(=S)N1CCOCC1,-11%,1%,-24%,1,16
Cc1ccc(C(=O)Nc2ccc(Cl)cn2)cc1,?,?,-22%,-4,-6
O=c1c2ccccc2c(C=Nc2ccccc2O)c(O)n1-c1nccs1,?,16µM*,?,1,-4
CC1CCN(c2nc(-c3ccncc3)nc3ccccc23)CC1,?,?,11µM*,-1,34
COc1ccc(-c2cn(-c3ccccc3)c(=S)[nH]2)cc1OC,11µM*,?,5.6µM*,3,-2
CCOc1ccc(C(=O)OCC(=O)NCCCc2ccccc2)cc1,-9%,0%,-19%,5,7
Cc1ccc(NS(=O)(=O)c2ccc(C(=O)N3CCN(c4ncccn4)CC3)cc2)cc1,1.3µM*,5.8µM*,-45%,8,-6
CCOC(=O)c1sc(Nc2nc3c(OC)cccc3s2)nc1C,?,?,?,-1,15
CN(CCO)CCOCCOc1cccc2ccccc12,6%,4%,28%,-47*,17
CCN1CCN(C(=O)C(C)Nc2cc(Cl)c(OC)cc2OC)CC1 (stereo not given),9%,-4%,-18%,-43*,4
O=C(N/N=C/c1ccc(N2CCOCC2)o1)c1ccccc1[N+](=O)[O-],?,7%,13µM*,-6,1
COc1ccc(CC(=O)Nc2sc3c(c2C(N)=O)CCCC3)cc1,15%,?,?,5,2
C=CCn1c(-c2cc3cccc(OC)c3o2)n[nH]c1=S,?,-3%,3.5µM*,-1,-3
Cc1[nH]c2ccccc2c1C(O)CN1CCN(c2cccc(C(F)(F)F)c2)CC1 (stereo not given),-17%,15µM*,2%,-18,14
O=C(Nc1ccccc1Cl)c1ccc2nc(N3CCOCC3)sc2c1,?,27%,-3%,0,-11
CCOCCCNC(=O)c1c(N)n(-c2ccc3c(c2)OCO3)c2nc3ccccc3nc12,-6%,-5%,24%,-35*,-7
O=C(Nc1cccc2ccccc12)c1ccc(F)cc1,-15%,?,0%,-1,0
COc1ccc(CN(C)C(=O)Cc2ccc(S(=O)(=O)N3CCOCC3)s2)cc1OC,/,-4%,/,/,-8
SMILES,VP16 counter,ELG1 repair inh,RORg inh,FBPA coupling cs,TSHR antagonist
COc1cc(OC)c(C(=O)/C=C/c2ccccc2)c(O)c1O,10µM*,-32%,?,6,-14
Cc1ccc2[nH]c(=O)c(CN(Cc3cccs3)C(=S)NCc3ccco3)cc2c1,-91%,?,?,0,6
CC(CCc1ccccc1)NC(=O)c1ccc(NC(=O)c2cccc(Br)c2)cc1 (stereo not given),-10%,-2%,0%,-2,-3
COc1ccc(N(C)S(=O)(=O)c2cccc(C(=O)NC3=NCCS3)c2)cc1,?,?,6.3µM*,-3,18
CCOc1ccc(NC(=O)C(=O)NCCN2CCN(S(=O)(=O)c3ccc(C)cc3)CC2)cc1,-10%,?,-39%,1,-6
CCOC(=O)CN1C(=O)C(C)(C)Oc2ccc(C(=O)Nc3ccccc3)cc21,8%,13µM*,?,-4,-5
CNC(=S)N(C)/N=C1/C(=O)N(Cc2c(Cl)cccc2Cl)c2ccccc21,/,-19%,/,/,?
CCOc1cccc(C(=O)NC(=S)Nc2ccc(Cl)cc2C(=O)O)c1,3.5µM*,11%,7.1µM*,0,-6
Cn1cccc1C(=O)N1CCC2(CC1)CN(c1ccccn1)C2,11%,/,-24%,-1,/
COc1ccc2cc(C(=O)C3CCCN(Cc4cnc(N5CCOCC5)s4)C3)ccc2c1 (stereo not given),-3%,?,7%,0,-11
CCCS(=O)(=O)c1nc(S(=O)(=O)c2ccc(C)cc2)c(NCCCN2CCCC2=O)s1,10%,1%,10%,0,-10
CCNC(=S)NN(c1ccccc1)c1ccccc1,?,?,7.9µM*,1,4
Cc1sc(NC(=O)CN2CCCC2)nc1-c1ccc2c(c1)CCN2C(=O)c1cccc(F)c1,?,?,11µM*,-1,7
Cc1ccccc1C(=O)N1CCN(c2ccc(NC(=O)Cc3ccccc3)cc2)CC1,-2%,18µM*,23%,/,-20
S=c1[nH]nc(-c2ccccn2)n1/N=C/c1ccc(Cl)cc1,-19%,?,13µM*,5,-3
COc1ccc(C(=O)N=S2CCN(C(=O)c3ccc(Cl)cc3)CC2)cc1,2%,8%,?,1,7
O=C(OCCOc1cccc(Cl)c1)c1cc(S(=O)(=O)N2CCCCC2)ccc1N1CCOCC1,/,5.2µM*,/,/,-12
COCCN(Cc1ccccc1)C(=O)c1cccc(S(=O)(=O)N2CCN(c3ccccc3)CC2)c1,/,15µM*,/,/,12
